# Values without a mark were called inactive. Active and inactive are the calls of the source. Calls come from the whole dose curve; as a rule, active = well fitted curve in the direction sought with a large enough effect; inconclusive = small, poorly fitted or top-dose-only effect, or another doubt; inactive = no such curve, though single readings can be large; an effect the other way counts as inactive or inconclusive.
# Tested on: not listed separately
# Assay: Confirmation and Secondary Assay for Modulators of Hemoglobin Beta Chain Splicing at IVS2 705 locus (AID 930);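 note: GFP fluorescence per well restored by corrected splicing of the IVS2-705 intron in EGFP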; note: potency is the fitted concentration of half-maximal effect;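 for activation: HeLa cells stably expressing the EGFP-705 splicing reporter; % of control where 0% means no effect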
# Conditions: HeLa EGFP-705 splicing reporter, GFP fluorescence, 48 h; series mostly up to 46.1 µM; activation: at the top concentration
# Summary of the method: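 Fluorescence gain (488 nm laser, 500-520 nm PMT) reflects restored correct splicing of a mutant IVS2-705 intron inside EGFP in stably transfected HeLa cells after 2-day compound treatment.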
Compound,activation,Potency
CN(Cc1cc(Br)cc(Br)c1N)C1CCCCC1,1.09%,
COc1c(N2CCNC(C)C2)c(F)cc2c(=O)c(C(=O)O)cn(C3CC3)c12 (stereo not given),-0.234%,
CCn1cc(C(=O)O)c(=O)c2cc(F)c(N3CCNCC3)cc21,0.721%,
CC(C)(Sc1cc(C(C)(C)C)c(O)c(C(C)(C)C)c1)Sc1cc(C(C)(C)C)c(O)c(C(C)(C)C)c1,-1.17%,
NCCCC(O)(P(=O)(O)O)P(=O)(O)O,3.25%,
COc1ccc2c(c1)c(CC(=O)OCC(=O)O)c(C)n2C(=O)c1ccc(Cl)cc1,0.0672%,
O=S(=O)(O)CCS,1.16%,
COC(=O)Nc1nc2ccc(S(=O)c3ccccc3)cc2[nH]1 (stereo not given),0.897%,
NC(=O)N1c2ccccc2CC(=O)c2ccccc21,3.01%,
CCCc1cc(C(N)=S)ccn1,0.0979%,
OC(Cn1cncn1)(Cn1cncn1)c1ccc(F)cc1F,-0.771%,
Nc1ccc(S(=O)(=O)Nc2ccccn2)cc1,0.818%,
COc1cc(NS(=O)(=O)c2ccc(N)cc2)nc(OC)n1,1.39%,
Cc1cccc(N(C)C(=S)Oc2ccc3ccccc3c2)c1,0.628%,
N=C(N)c1ccc(OCCCCCOc2ccc(C(=N)N)cc2)cc1,-0.619%,
CC1=CC(=O)c2ccccc2C1=O,3.23%,
Nc1nc(=S)c2[nH]cnc2[nH]1,,5.01 µM (active)
C1CCC(C(CC2CCCCN2)C2CCCCC2)CC1 (stereo not given),-1.12%,
S=P(N1CC1)(N1CC1)N1CC1,0.676%,
COc1ccccc1OCC(O)COC(N)=O (stereo not given),2.19%,
O=C(O)c1cccnc1,-1.18%,
CCCCCCNC(=O)n1cc(F)c(=O)[nH]c1=O,1.98%,
Nc1nc(N)c2nc(CNc3ccc(C(=O)NC(CCC(=O)O)C(=O)O)cc3)cnc2n1 (stereo not given),0.892%,
CN(CCOc1ccc(CC2SC(=O)NC2=O)cc1)c1ccccn1 (stereo not given),1.9%,
Oc1c(Cl)cc(Cl)c2cccnc12,0.0337%,

# Molecular target: Pyruvate kinase (Leishmania mexicana) (UniProt Q27686)
# Sequence (Q27686 2-499 E452W): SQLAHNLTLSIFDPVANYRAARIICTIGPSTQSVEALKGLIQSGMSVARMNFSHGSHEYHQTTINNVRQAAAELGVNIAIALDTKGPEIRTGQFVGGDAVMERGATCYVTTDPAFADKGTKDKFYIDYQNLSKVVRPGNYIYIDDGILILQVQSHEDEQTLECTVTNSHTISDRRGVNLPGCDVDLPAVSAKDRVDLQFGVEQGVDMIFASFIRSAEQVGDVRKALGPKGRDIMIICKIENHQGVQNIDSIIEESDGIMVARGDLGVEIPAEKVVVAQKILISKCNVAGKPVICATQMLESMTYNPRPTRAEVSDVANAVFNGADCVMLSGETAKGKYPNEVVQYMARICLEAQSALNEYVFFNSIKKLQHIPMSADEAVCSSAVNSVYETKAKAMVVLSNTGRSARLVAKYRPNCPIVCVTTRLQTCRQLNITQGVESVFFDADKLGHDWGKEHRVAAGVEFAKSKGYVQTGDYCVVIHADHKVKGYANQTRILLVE
# Assay: qHTS Validation Assay for Inhibitors of Leishmania Mexicana Pyruvate Kinase (AID 945);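 note: 0% = DMSO only neutral control wells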
# Conditions: purified L. mexicana pyruvate kinase, enzyme activity, E451W mutant enzyme; series mostly up to 57.5 µM; activity change, negative = inhibition: at the top concentration
# Summary of the method: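 Compounds are tested as eight-point concentration series. Reactions contain 0.2 nM LmPYK E451W, 0.5 mM PEP, 0.1 mM ADP, 7 mM MgCl2 and 50 mM KCl at pH 7.2, run 1 h at room temperature, then read by PKLight luminescence.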
row,Compound,"activity change, negative = inhibition"
1,COc1cc2ncnc(Nc3cccc(Cl)c3)c2cc1OC,5.22%
2,OCc1ccc(-c2nn(Cc3ccccc3)c3ccccc23)o1,-6.1%
3,Cc1ccc(S(=O)(=O)N[C@@H](Cc2ccccc2)C(=O)CCl)cc1,-10.4%
4,NC(=O)c1cccc(N)c1,6.41%
5,CC(C)(C)NC(=O)[C@H]1CC[C@H]2[C@@H]3CC[C@H]4NC(=O)C=C[C@]4(C)[C@H]3CC[C@]12C,-6.99%
